HT1080 IDH1KD tx – qHTS for induction of synthetic lethality in tumor cells producing 2HG: qHTS for the HT-1080-IDH1KD cell line; HT-1080 IDH1 knockdown viability, ATP luminescence, 48 h; Potency, µM (doses to about 46.1 µM), for inactives: at the highest dose activity, negative = toxicity, usual class: cytotoxic; actives 2% (n = 360,000); AID 686971, 2013;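 note: potency is the fitted concentration of half-maximal effect; 0% = DMSO wells and -100% = cell-free medium wells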
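IDH1KD HT-1080 cells, 750/well, RPMI + 5% FBS; compound pinned after 2 h settling; 48 h, 37 °C; CellTiter-Glo luminescence; % activity normalised to DMSO and no-cell wells; curves fitted, classed by r2 and efficacy.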
TDP1 cell noCPT – qHTS for Inhibitors of human tyrosyl-DNA phosphodiesterase 1 (TDP1): qHTS in cells in absence of CPT. actives 15% (n = 420,000). DT40 Tdp1-/- hTDP1 cells, no CPT, ATP luminescence, 48 h. Potency, µM (top dose mostly 46.2 µM), without a hit: at the top dose activity change, negative = growth inhibition, usual class: inhibitors. AID 686978, 2013; note: potency is the fitted concentration of half-maximal effect; nearly all actives have a fitted effect of over 55% in size
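No-CPT arm: Tdp1-/-;hTDP1 DT40 cells (400/well) plus compounds, incubated ≥48 hr at 37 °C. Readout CellTiter-Glo luminescence.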
TDP1 cell CPT – qHTS for Inhibitors of human tyrosyl-DNA phosphodiesterase 1 (TDP1): qHTS in cells in presence of CPT. AID 686979, 2013. chicken DT40 Tdp1-/-;hTDP1 cells + 20 nM CPT, ATP luminescence, 48 h. actives 12% (n = 420,000). Potency, µM (top dose mostly 46.2 µM), for inactives: top-dose activity change, negative = growth inhibition, hits mostly inhibitors; note: potency is the fitted concentration of half-maximal effect; nearly all actives have a fitted effect of over 55% in size
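Chicken DT40 Tdp1-/- cells stably complemented with human TDP1 were seeded at 400 cells/well in medium containing 20 nM camptothecin, exposed to pin-transferred compounds, and grown at 37 °C for at least 48 hr. Viability was read as ATP luminescence.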
12-LOX inh – Primary qHTS assay for inhibitors of human arachidonate 12S-lipoxygenase (ALOX12): Round 2 | purified 12hLO, xylenol orange hydroperoxide absorbance | Potency, µM (series often up to 108 µM), for inactives: at the top dose activity change, negative = inhibition, most hits filed as inhibitors | actives 1.1% (n = 580,000); note: potency is the fitted concentration of half-maximal effect
Target sequence (P18054 whole entry, looked up): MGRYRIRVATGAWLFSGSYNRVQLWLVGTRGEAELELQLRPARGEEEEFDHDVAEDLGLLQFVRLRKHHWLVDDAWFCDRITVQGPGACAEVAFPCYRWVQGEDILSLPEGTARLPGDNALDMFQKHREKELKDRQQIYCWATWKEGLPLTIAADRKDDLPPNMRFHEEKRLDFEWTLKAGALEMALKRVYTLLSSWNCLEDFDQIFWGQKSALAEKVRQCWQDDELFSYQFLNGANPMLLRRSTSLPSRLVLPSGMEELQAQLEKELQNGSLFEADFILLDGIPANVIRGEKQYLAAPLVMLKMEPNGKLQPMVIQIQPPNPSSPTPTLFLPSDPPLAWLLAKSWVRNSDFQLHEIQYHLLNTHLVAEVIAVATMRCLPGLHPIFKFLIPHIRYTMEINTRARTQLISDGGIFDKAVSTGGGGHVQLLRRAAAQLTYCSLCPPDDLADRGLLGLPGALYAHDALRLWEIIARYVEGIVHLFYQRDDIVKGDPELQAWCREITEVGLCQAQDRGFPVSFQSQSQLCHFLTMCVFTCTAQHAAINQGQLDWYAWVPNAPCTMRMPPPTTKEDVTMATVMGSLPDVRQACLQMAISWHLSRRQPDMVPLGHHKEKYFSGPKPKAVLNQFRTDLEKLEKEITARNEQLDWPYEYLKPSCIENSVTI
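Purified human 12hLO at 150 nM in 25 mM Hepes, 0.01% Triton X-100, pH 7.0, preincubated 15 min at room temperature with compound. Reaction started with 40 uM arachidonic acid, 30 min at room temperature. Hydroperoxide measured by Fe-xylenol orange, 573/405 nm absorbance ratio.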
HT1080NT lethal – qHTS for induction of synthetic lethality in tumor cells producing 2HG: qHTS for the HT-1080-NT fibrosarcoma cell line; HT-1080-NT fibrosarcoma viability, CellTiter-Glo ATP luminescence, 48 h; Potency, µM (series often up to 46.1 µM), without a hit: top-dose activity, negative = less viability, actives largely listed as cytotoxic; actives 1.6% (n = 360,000); AID 686970, 2013;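 note: NT is the 2HG producing partner of a matched IDH1 knockdown line; potency is the fitted concentration of half-maximal effect; 0% = DMSO-treated cells and -100% = media-only wells without cells; nearly all actives have a fitted effect of over 55% in size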
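HT-1080-NT; 750 cells/well; 5% FBS RPMI; 48 h compound, 37 degrees C; CellTiter-Glo luminescence; curve fitting and curve-class assignment.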
IL-1B inflam inh – qHTS for Inhibitors of Inflammasome Signaling: IL-1-beta AlphaLISA Primary Screen | activity change, % at 57.5 µM | actives 4.7% (n = 360,000) | THP-1 LPS/ATP IL-1B secretion, AlphaLISA, 16 h; hits give low values; in the data active = activity change below about -50%; inconclusive = mostly about -30% to -49%
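Secreted IL-1B measured by AlphaLISA bead assay after 16 h compound exposure of THP-1 cells; compounds (final up to 57.5 uM) added 1 h before LPS (250 ng/mL) and ATP (1.25 mM) stimulation; lower signal means less secretion.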
The depositor's hits bear a star; ? = inconclusive; . = no result given; ! = not active in a repeat; [ ] = remark or other dose. Only a selection was taken, and hits are over-represented in it overall. Unless noted, calls come from the whole dose curve; as a rule, active = well fitted curve in the direction sought with a large enough effect; inconclusive = small, poorly fitted or top-dose-only effect, or another doubt; inactive = no such curve, though single readings can be large; an effect the other way counts as inactive or inconclusive. Unless noted, % is set by controls: 0 for no effect and ±100 for the full control effect.

SMILES	HT1080 IDH1KD tx	TDP1 cell noCPT	TDP1 cell CPT	12-LOX inh	HT1080NT lethal	IL-1B inflam inh
O=S(=O)(c1ccc(Br)cc1)c1cnc2ccccc2n1	?	?	25.9µM*	-18.9%	?	-100.6*
N#Cc1c(-c2ccc(Cl)cc2Cl)csc1N	.	.	.	20µM*	.	.
CCCCc1noc2c1/C(=N\O)CC(c1ccccc1)C2 (centres undefined)	11.3%	-24.0%	-24.7%	-23.5%	9.2%	-5.6
COc1cccc(-c2cc(C(=O)Nc3ccncc3)c3ccccc3n2)c1	-28.9%	16.4µM*	?	0.0%	-26.4%	-11.3
Cc1ncoc1C(=O)N1CCCC(C(=O)c2ccc(Oc3ccccc3)cc2)C1 (centres undefined)	7.4%	-10.3%	5.6%	-3.3%	6.4%	0.0
O=C(Nc1ccccc1)Nc1cc([N+](=O)[O-])ccc1F	5.1%	?	-0.2%	-26.7%	11.6%	-5.5
CCOC(=O)c1c(CSc2ccccc2)n(C)c2cc(Br)c(OCC(O)CNC(CO)(CO)CO)cc12 (centres undefined)	-15.8%	14.6µM*	?	-15.5%	-5.0%	-100.5*
COC(=O)Cc1c(C)c2cc3c(c(C)c2oc1=O)OCN(CCc1ccc(F)cc1)C3	.	?	?	-74.9%	.	.
Cc1ccc(C)c(NC(=S)NC(NC(=O)Cc2cccc3ccccc23)C(Cl)(Cl)Cl)c1 (centres undefined)	?	6.51µM*	8.2µM*	?	-9.7%	?
COc1ccc(CCNc2nc3cc(OC)c(OC)cc3c3nc(-c4ccccc4)nn23)cc1OC	.	2.91µM*	5.8µM*	-6.1%	.	.
Clc1cccc(OCCCN2CCCC2)c1Cl	-13.0%	?	-24.6%	-17.2%	0.2%	-13.1
NC(=O)NNC(=S)Nc1cccc2ccccc12	-0.6%	5.7%	-4.5%	-1.2%	7.3%	13.2
CC(=O)Nc1cnc(-c2cccc(C(=O)N3CCOCC3)c2)cn1	2.9%	6.6%	6.5%	0.0%	20.2%	9.0
Cc1ccc(Cl)cc1N1CCN(C(=O)c2noc3c2CCCC3)CC1	.	?	11.6µM*	-3.4%	.	.
Cn1c(-c2ccccc2)cnc1NCc1cc2c(cc1[N+](=O)[O-])OCO2	-15.2%	?	-13.7%	-17.2%	-0.3%	-22.1
Cc1occc1C(=O)n1nnc2ccccc21	0.2%	20.6µM*	?	-12.1%	-3.5%	-8.9
O=C(CSc1nc(-c2ccccc2)cc(=O)[nH]1)Nc1ccc(Cl)c(Cl)c1	.	.	.	-2.4%	.	.
Cc1c(C(=O)COC(=O)CCCNS(=O)(=O)c2cccs2)oc2ccccc12	.	.	.	-0.6%	.	.
CN(CCC(=O)c1ccccc1)CCC(=O)c1ccccc1	5.6%	2.91µM*	4.61µM*	-18.8%	7.9%	-9.7
CCOC(=O)Cc1csc(NC(=O)CSc2nc(=O)[nH]c3c2CCCC3)n1	-1.0%	?	4.6%	-53.7%	1.7%	-3.8
Cc1ccccc1Nc1nc(N)nc(CSc2nc3ccccc3c(=O)n2C)n1	-29.3%	8.2µM*	9.2µM*	0.0%	-17.5%	-52.7*
CN1CCN(C(C(=O)N(C)CCC(F)(F)F)c2ccccc2)CC1 (centres undefined)	.	.	.	-9.1%	.	.
COc1ccc(N(C(=O)c2ccco2)C(C(=O)NC2CCCC2)c2ccc(N(C)C)cc2)cc1 (centres undefined)	-27.9%	16.4µM*	?	0.0%	-13.7%	-21.3
COC(=O)[C@H](C)NC(=O)Nc1cc(-c2n[nH]c(=O)c3ccccc23)ccc1C	.	.	.	-13.0%	.	.
CCc1ccccc1N1CC(C(=O)Nc2cc(S(=O)(=O)N3CCCC3)ccc2Cl)CC1=O (centres undefined)	15.5%	14.6µM*	?	?	0.1%	15.1
SMILES	HT1080 IDH1KD tx	TDP1 cell noCPT	TDP1 cell CPT	12-LOX inh	HT1080NT lethal	IL-1B inflam inh
CN(C)C(=O)c1cccc(C(F)(F)F)c1	.	.	.	2.7%	.	.
Cc1cc2cc(C(c3nnnn3CC3CCCO3)N3CCCc4ccccc43)c(=O)[nH]c2cc1C (centres undefined)	11.2µM*	?	?	-26.0%	?	?
Cc1ccc(NC(=O)CN(C)Cc2c(O)ccc3ccccc23)cc1	-0.7%	?	-7.3%	?	-8.9%	-101.3*
O=C(c1ccc(Oc2ccc([N+](=O)[O-])cc2)cc1)N1CCCCCC1	?	?	?	8.7%	-16.0%	-77.7*
CNC(=O)c1nc(C)c(C2(C)CC(c3ccccc3)=NO2)s1 (centres undefined)	2.1%	-27.7%	-9.8%	-12.9%	9.2%	10.5
Cc1ccc(C(C)NS(=O)(=O)c2cccs2)cc1 (centres undefined)	.	.	.	-0.3%	.	.
CSc1ccc([C@H]2[C@@H](C(=O)O)c3ccccc3C(=O)N2Cc2ccc(F)cc2)cc1	.	.	.	-6.3%	.	.
CCc1nc2ccc(C(=O)N(CC)CCN(C)C)cn2c1N(C)Cc1cccs1	0.0%	-18.2%	-11.6%	?	-9.2%	-14.0
COc1cc(/C=N/Nc2nc(N3CCCC3)nc(N3CCCC3)n2)ccc1OCc1ccccc1F	7.9%	20.6µM*	16.4µM*	0.0%	11.8%	-13.0
Cc1ccc(NC(=O)c2ncoc2-c2cccs2)cc1F	.	.	.	1.3%	.	.
Cc1ccc(/C=N/n2c(-c3cccnc3)n[nH]c2=S)s1	15.3%	-20.2%	-0.1%	?	7.3%	-53.5*
